# Assay results: article PMC7819943, “Rice protein-binding microarrays: a tool to detect cis-acting elements near promoter regions in rice”
# Over roughly 68,000 sequences, “fluorescence intensity (a.u.)” has its median near 9,100; the highest 2% begin near 16,000. This excerpt belongs to a sample that is enriched for the highest values.
# Biological target: OsWRKY34 (Oryza sativa, UniProt Q0JBA9 1-250)
# Experiment: protein-binding microarray (RPBM); PBS, 2% BSA, 51.3 ng/ul salmon testes DNA, 50 uM zinc acetate, 200 nM TF, 25 C, 1 h; high values mean tight binding
# Conditions: protein: recombinant; tags: N-terminal polyhistidine and DsRed monomer fusion (pET32a); label: CyDye5-dUTP incorporated in the synthesized complementary strand; 3' TTTTT single-stranded linker to array surface; dsDNA, one strand shown
# How it was run: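 Per-feature fluorescence intensity (arbitrary units), read on an Axon 4000B scanner, is the binding signal. Transcription factors carrying an N-terminal polyhistidine tag and DsRed fusion were expressed in E. coli BL21-CodonPlus and purified on Ni–NTA. A custom Agilent array, made double-stranded by primer extension with Cy5-dUTP and blocked with 2% BSA, was incubated with 200 nM protein in PBS, 2% BSA, salmon testes DNA and 50 µM zinc acetate at 25 °C for 1 h and then washed.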
# OsWRKY34, sequence (Q0JBA9 entry or part of it): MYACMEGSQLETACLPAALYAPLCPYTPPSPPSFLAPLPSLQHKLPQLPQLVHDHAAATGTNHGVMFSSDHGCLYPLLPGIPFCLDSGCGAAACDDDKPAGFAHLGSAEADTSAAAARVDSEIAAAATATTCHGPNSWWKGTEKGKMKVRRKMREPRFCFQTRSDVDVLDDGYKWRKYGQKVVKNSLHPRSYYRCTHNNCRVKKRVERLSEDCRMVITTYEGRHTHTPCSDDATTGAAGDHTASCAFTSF
row,Sequence,binding signal
1,GGGGCTAGGGTTTGGGTGGGATCTCAGCCGTCGGATCTGACGGAGTCACCTAGTGCAG,17000 fluorescence intensity (a.u.)
2,CTCTCTCATCTGATTCTTGCGTTTTTCCTGTGGTCCAATCCGGAGTCACCTAGTGCAG,12000 fluorescence intensity (a.u.)
3,TCTCTGGTGGCTCCCTGGCGCTCCTCTTCACTCCATCCTCCGGAGTCACCTAGTGCAG,9090 fluorescence intensity (a.u.)
4,GGGGACGCAGGAGGAGGTGGGTGGGTCGAGCTCGCTTGCGCGGAGTCACCTAGTGCAG,15400 fluorescence intensity (a.u.)
5,CAGTTCTTCGTTCTTGTCTTTACTCTCATGATTTTCTCTTCGGAGTCACCTAGTGCAG,10900 fluorescence intensity (a.u.)
6,ATTACCCTAATCATCATTCATTCATGTATAGCTCATCCTACGGAGTCACCTAGTGCAG,8810 fluorescence intensity (a.u.)
7,ACTTTTTAGTGCGTATTTGACTATTCGTCTTATTTAAAAACGGAGTCACCTAGTGCAG,9800 fluorescence intensity (a.u.)
8,CCCAACCTCGCCGTCGCCGTCGCCGTCGCCGCCGTCTCCGCGGAGTCACCTAGTGCAG,10000 fluorescence intensity (a.u.)
9,ATCACCTTCACGTTCCGAGATGTGGCACGAATCCCGAGGACGGAGTCACCTAGTGCAG,8070 fluorescence intensity (a.u.)
10,GGACCCACCTGCCGAACCAGCACGCATCGCGTCTCGCACCCGGAGTCACCTAGTGCAG,8590 fluorescence intensity (a.u.)
11,ACGGTGTATATTTGTGGTGTGGCGGGTGTGGCATTGGATTCGGAGTCACCTAGTGCAG,16700 fluorescence intensity (a.u.)
12,TCACCCCGCCGCCGCCATCCAGGCGCCGACGACCTCCCATCGGAGTCACCTAGTGCAG,8840 fluorescence intensity (a.u.)
13,GTGGGTGGGATCCAGGAAGATTTTAAGCTGACTGCTGCGGCGGAGTCACCTAGTGCAG,8510 fluorescence intensity (a.u.)
14,CTTCTCTTACCTCGGTGGGTGCTTAATGTGCTGGTTTGAACGGAGTCACCTAGTGCAG,8740 fluorescence intensity (a.u.)
15,CCTCGACCTCTCGCTACTCCAGGCGCCGCCCCATCAGATGCGGAGTCACCTAGTGCAG,8200 fluorescence intensity (a.u.)
16,TATCTTGCCTAGCATATTGTCCGTGCGTTATTGCGATTTTCGGAGTCACCTAGTGCAG,10500 fluorescence intensity (a.u.)
17,TTTTAACATTTTTCTTGCACTGTTTGACCATTCGTCTTATCGGAGTCACCTAGTGCAG,10400 fluorescence intensity (a.u.)
18,CACCATTGGGATGGGTGCCTATTTCTTGGAGACCGTTGACCGGAGTCACCTAGTGCAG,17300 fluorescence intensity (a.u.)
19,GTCATTGGTGGTTTATATTGTTTGGCTTTTTTCCGGATTACGGAGTCACCTAGTGCAG,18500 fluorescence intensity (a.u.)
20,GGGGCGGCAGTGGATGGCGGTTGGGCGGCGGTGCGGGGAGCGGAGTCACCTAGTGCAG,12200 fluorescence intensity (a.u.)
21,AGTTTTGGGGTGAATTCAATTGAGGTTGCTACAGTTTAATCGGAGTCACCTAGTGCAG,8760 fluorescence intensity (a.u.)

row,Sequence,binding signal
1,CTTGCTGCCTGGATTTCTCCCTGTTTGCTCCCTGACGGAGCGGAGTCACCTAGTGCAG,9470 fluorescence intensity (a.u.)
2,TACATCCCTTGCCATCTCCATCGCCGGCTTCCTCGCCATTCGGAGTCACCTAGTGCAG,17100 fluorescence intensity (a.u.)
3,ATCATTCCTAACTGCCTGGTCGTACTTCTCTGTATTTTGTCGGAGTCACCTAGTGCAG,17500 fluorescence intensity (a.u.)
4,GCTGACATAATTGCTTGTTGGGATTCTTGGGAGGAAATGGCGGAGTCACCTAGTGCAG,8330 fluorescence intensity (a.u.)
5,GTGGTCCGGTGGTGGGGTGATGGGGCGTGGCGGTTCTGTCCGGAGTCACCTAGTGCAG,15400 fluorescence intensity (a.u.)
6,GTTTGGCCATGGTGCCGTCGTTGTCTCGTTGATGCTTAGTCGGAGTCACCTAGTGCAG,10700 fluorescence intensity (a.u.)
7,TCTGTTGTGCTCTTTCGTGTGATAGATCGATTTTTTGATTCGGAGTCACCTAGTGCAG,10600 fluorescence intensity (a.u.)
8,CTTTTTATTACCGGTGTTTCGCTTTGGACCACCCTTCAACCGGAGTCACCTAGTGCAG,9170 fluorescence intensity (a.u.)
9,GACCTGTCTACCGCCGCCCTAGTGACTAATGTTGACCACACGGAGTCACCTAGTGCAG,12000 fluorescence intensity (a.u.)
10,AGGGTTGTGATTGGTTGGGAAGAGAATGTTGGTAGATAAGCGGAGTCACCTAGTGCAG,9400 fluorescence intensity (a.u.)
11,AATACCAAGTTTATTTCTCACCTGCATTTTAGATTCTCATCGGAGTCACCTAGTGCAG,9050 fluorescence intensity (a.u.)
12,GCAATTGTTCAATATTTTTTTGTGTGTATGTGTTTTTTTTCGGAGTCACCTAGTGCAG,18200 fluorescence intensity (a.u.)
13,TGACGCCGTTGACTTTTTCTCACATGTTTGACTATTCGTCCGGAGTCACCTAGTGCAG,49100 fluorescence intensity (a.u.)
14,CACATGTTATTACCACCTCATTTTGCGTAAAACACTTAATCGGAGTCACCTAGTGCAG,8460 fluorescence intensity (a.u.)
15,ATGCCATTTTTCCCGTTTGTTGCAATTGCAAAACATTTTTCGGAGTCACCTAGTGCAG,8580 fluorescence intensity (a.u.)
16,GTCTCTTTCCGCTGCTTCGTTTCTGTCTCCGGTTTATTCACGGAGTCACCTAGTGCAG,18800 fluorescence intensity (a.u.)
17,GTGGGTGGTGGTTTTTTTTTCCTTTTTCCTGGTTACGACCCGGAGTCACCTAGTGCAG,23700 fluorescence intensity (a.u.)
18,CCTCATCACTCGCTTCTCCTTGCTTACACACCATCCCATCCGGAGTCACCTAGTGCAG,8310 fluorescence intensity (a.u.)
19,GTCGTCCAATGGCATGCCTCGCCCTGATTTTTATCGGGCCCGGAGTCACCTAGTGCAG,12700 fluorescence intensity (a.u.)
20,GTCCGCTGCTTTTCTCCCTTGTCGGTTATTTTACCTCTTCCGGAGTCACCTAGTGCAG,18900 fluorescence intensity (a.u.)
21,GTACGTACAACATTGTGTATCTGTTTTGTAAGTTATTAACCGGAGTCACCTAGTGCAG,9710 fluorescence intensity (a.u.)
